Laboratory results: PubChem BioAssay (NCATS)
Records with an inconclusive call do not appear. Values without a mark were called inactive. The source made the active and inactive calls. Calls come from the whole dose curve; as a rule, active = well fitted activation curve with a large enough effect; inconclusive = small, poorly fitted or top-dose-only effect; inactive = no such curve, though single readings can be large or run the other way.

experiment: qHTS for Activators of Parkin Expression: LOPAC Validation Assay (FLuc Reporter) (AID 720573;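 for activation: 0% = DMSO and 100% = positive control compounds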); conditions: Cell line, PRKN promoter firefly luciferase reporter; series mostly up to 46.1 µM; activation: at the top concentration
From the text: Parkin is an E3 ubiquitin ligase localized in the cytosol of cells expressed in many tissues, including brain, skeletal muscle, heart and liver tissues. One hour after stress induction by mitochondrial uncouplers (which mimic mitochondria damage by decreasing the mitochondrial inner membrane electrochemical gradient that is used to produce ATP), Parkin translocates from the cytosol to mitochondria in many cultured cell types, including neurons and HeLa cells. Administration of other mitochondrial poisons, such as Paraquat and azide in cells lacking mitochondrial DNA (mtDNA), induces Parkin translocation to mitochondria. […] It was proposed that Parkin (together with Pink1) mediates a mitochondrial quality control pathway to maintain organelle population fidelity by removing damaged mitochondria. Understanding the normal physiologic role of Parkin (and Pink1) may uncover novel treatment strategies for sporadic Parkinson's disease patients with mutation in these genes.
A cell based qHTS in 1536 well format was developed assess modulation of Parkin expression using a neuronal cell line that stably expresses a stably expresses a luminescent coincidence reporter (FLuc and NLuc reporters) behind the Parkin promoter. The LOPAC library is used to validate the assay for quantitative high-throughput screening. The data herein reports the signal from the FLuc reporter. An increase in this signal = activation of Parkin expression. For this assay , a positive control normalized signal increase corresponding to a high quality qHTS curve class in both luminescent channels is the desired outcome for this assay.
NIH Chemical Genomics Center [NCGC]
NIH Molecular Libraries Probe Centers Network [MLPCN]
Assay Submitter (PI): Richard Youle, National Institute of Neurological Disorders and Strokes (NINDS), NIH
[1] Narendra, D., et al., Parkin is recruited selectively to impaired mitochondria and promotes their autophagy. J Cell Biol, 2008. 183(5): p. 795-803.
[2] Suen, D.F., et al., Parkin overexpression selects against a deleterious mtDNA mutation in heteroplasmic cybrid cells. Proc Natl Acad Sci U S A, 2010. […] 11835-40.
[3] Cheng K, Inglese J. A coincedence reporter-gene system for high-throughput screening. Nat Methods. 2012: 9(10);937
Five microliters (1,500 cells/well) of the Parkin coincidence reporter cells were seeded to 1536 well assay plates (Greiner Catalog # 789173-F) and incubated at 37 C, 5% CO2 for 24 hours. Compounds (23 nL) were pinned using the Kalypsys robotic system equipped with 1536 pin head adaptor in 7-point dose response. The assay plates were incubated for additional 24 hr at 37 C, 5% CO2 followed by a volume reduction in each well to 2 uL using an automated plate washer/aspirator. Following the volume reduction,2 uL of FLuc detection reagent and plates were incubated for 10 minutes at room temperature. The FLuc luminescence signal was obtained using the PerkinElmer ViewLux plate imager and then 2 uL of NanoLuc detection reagent was added to the plates. After another 10 minute incubation, NanoLuc signal was obtained using the PerkinElmer ViewLux plate imager as before. Data from each channel was normalized to DMSO (neutral control) and the positive control compounds (100%).
Potency is the fitted concentration of half-maximal effect.

Row | Structure (SMILES) | activation | Potency
1 | Nc1ncnc2c1ncn2[C@@H]1O[C@H](COP(=O)(O)OP(=O)(O)OP(=O)(O)OP(=O)(O)OC[C@@H]2O[C@H](n3cnc4c(N)ncnc43)[C@@H](O)[C@H]2O)[C@@H](O)[C@H]1O | -6.11% | –
2 | NCCCS(=O)(=O)O | -16.3% | –
3 | NC(N)=NC(=O)c1nc(Cl)c(N2CCCCCC2)nc1N | 12.2% | –
4 | CCCCCCCC/C=C\CCCCCCCC(=O)NCCO | -11.1% | –
5 | CCN(CC)c1ncnc2c1ncn2[C@@H]1O[C@H](COP(=O)(O)OP(=O)(O)C(Br)(Br)P(=O)(O)O)[C@@H](O)[C@H]1O | -0.701% | –
6 | Cn1c(=O)c2[nH]c(-c3ccccc3)nc2n(C)c1=O | -5.42% | –
7 | COc1ccccc1N1CCN(CCN(C(=O)c2ccc(I)cc2)c2ccccn2)CC1 | -12.7% | –
8 | C[N+](C)(CCCCCC[N+](C)(C)CCCN1C(=O)c2cccc3cccc(c23)C1=O)CCCN1C(=O)c2cccc3cccc(c23)C1=O | -11.8% | –
9 | N#C/C(=C\c1c[nH]c2ccccc12)C(=O)c1ccc(O)c(O)c1 | 5.11% | –
10 | NC(=S)NCCC[C@H](N)C(=O)O | -4.98% | –
11 | O=S(=O)(c1cccc2c(I)cccc12)N1CCCNCC1 | 0.396% | –
12 | COC1=C(OC)C(=O)c2ccccc2C1=O | -45.1% | –
13 | CN1CCc2cccc3c2C1Cc1ccc(O)c(O)c1-3 (stereo not given) | -7.91% | –
14 | NS(=O)(=O)C#Cc1ccccc1 | -49.6% | –
15 | CNCC[C@H](Oc1ccc(C(F)(F)F)cc1)c1ccccc1 | -13.4% | –
16 | N.N.N.N.N.N.N.N.N.N.N.N.N.N.O.O.[Ru+4].[Ru+5].[Ru+5] | -31.4% | –
17 | C[N+](C)(C)CCOP(=O)(O)OP(=O)([O-])OC[C@H]1O[C@@H](n2ccc(N)nc2=O)[C@H](O)[C@@H]1O | -12.4% | –
18 | NC(CCCP(=O)(O)O)C(=O)O (stereo not given) | 1.61% | –
19 | CN1C2CC(OC(=O)[C@H](CO)c3ccccc3)CC1C1OC12 (stereo not given in full) | -4.69% | –
20 | Nc1nc(Nc2ccccc2)nc2c1ncn2[C@@H]1O[C@H](CO)[C@@H](O)[C@H]1O | 18.6% | –

Row | Structure (SMILES) | activation | Potency
21 | CC(C)Cc1ccc([C@H](C)C(=O)O)cc1 | -5.04% | –
22 | Ic1ccc(N2CCN(Cc3c[nH]c4ncccc34)CC2)cc1 | -19.8% | –
23 | CC(C)(C=O)Cc1cc(C(C)(C)C)c(O)c(C(C)(C)C)c1 | 2.35% | –
24 | CCCCCCCCCCCCCCCC(=O)NCC(COP(=O)([O-])OCC[N+](C)(C)C)OCC (stereo not given) | 1.58% | –
25 | O=C(O)c1cc(=O)c2c(Cl)cc(Cl)cc2[nH]1 | -6.77% | –
26 | O=C(O)c1cc([N+](=O)[O-])ccc1NCCCc1ccccc1 | 12.8% | –
27 | CCCCCC(O)c1cccc(OCc2ccc3ccccc3n2)c1 (stereo not given) | -10.7% | –
28 | OCC1O[C@H]([S-])[C@H](O)[C@@H](O)[C@@H]1O.[Au+] (stereo not given in full) | -23.9% | –
29 | C[N+]1(C)C2CC(OC(=O)[C@H](CO)c3ccccc3)CC1C1OC12 (stereo not given in full) | – | inactive
30 | OC[C@H]1O[C@@H](n2cnc3c(NC4CCCC4)ncnc32)[C@H](O)[C@@H]1O | -7.37% | –
31 | COc1ccc(NC(=O)/C=C/c2ccc(Cl)cc2)cc1 | – | 1.03 µM (active)
32 | O=Nc1ccc2oc(=O)ccc2c1 | 1.1% | –
33 | CCCCCCCCCCCCCCCCCC(=O)OC(CC(=O)O)C[N+](C)(C)C (stereo not given) | -43.3% | –
34 | CCC1C(=O)OCC1Cc1cncn1C (stereo not given) | – | inactive
35 | CC(C)(C)c1ccc(S(=O)(=O)/C=C/C#N)cc1 | -48.9% | –
36 | CCCCCCCCCCCCCCCCCCNC(=O)OCC(COP(=O)([O-])OCC[n+]1ccsc1)OC (stereo not given) | -12.9% | –
37 | OC[C@H]1O[C@@H](n2cnc3c(NC4CCCCC4)ncnc32)[C@H](O)[C@@H]1O | -3.39% | –
38 | O=C1/C(=C/c2ccsc2)CC/C1=C\c1cccs1 | – | 18.4 µM (active)
39 | O=C(Nc1ccccc1)c1cc([N+](=O)[O-])ccc1Cl | -11.7% | –
40 | CCNC(=O)[C@H]1O[C@@H](n2cnc3c(N)nc(NCCc4ccc(CCC(=O)O)cc4)nc32)[C@H](O)[C@@H]1O | -9.82% | –
